In test [1] the target is Rap guanine nucleotide exchange factor 3 (Homo sapiens) (UniProt O95398). Put plainly: Confirmatory qHTS for antagonist of cAMP-regulated guanine nucleotide exchange factor 3 (EPAC1) (AID 1645880).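 Further: plate controls were DMSO only for no effect and full effect of the ATA control for full effect; nearly all actives have a fitted effect of over 55% in size.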 The following applies: EPAC1 Rap1B-BODIPY-GDP exchange, fluorescence; activity, negative = inhibition: at 115 µM (top of the series). In short, it runs like this: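 Released BODIPY-GDP fluoresces less than Rap1-bound BODIPY-GDP; the signal is followed at 480/540 nm at 5-min intervals over 30 min, after 5 min at room temperature. Reactions contain 100 nM EPAC1, 250 nM RAP1B-BODIPY-GDP and 50 uM GDP; results are normalized to ATA and DMSO.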
On the technique in general: qHTS replaces the single test concentration by a dilution series.

The target in test [2] is Rap guanine nucleotide exchange factor 4 (Homo sapiens) (UniProt Q8WZA2). Briefly: Confirmatory qHTS for agonist of cAMP-regulated guanine nucleotide exchange factor 4 (EPAC2) (AID 1645884). Further: nearly all actives have a fitted effect of over 65% in size. Further: potency means the concentration at half of the fitted maximal effect. On activation: on the % scale 0 is the no-effect control and ±100 the full control effect.
The target is the same in test [3]. Briefly: Confirmatory qHTS for antagonist of cAMP-regulated guanine nucleotide exchange factor 4 (EPAC2) (AID 1645885). Further: nearly all actives have a fitted effect of over 25% in size. Further: potency means the concentration at half of the fitted maximal effect. On activity change, negative = inhibition: on the % scale 0 is the no-effect control and ±100 the full control effect.
For test [4], the target named is Rap guanine nucleotide exchange factor 3 (Homo sapiens) (UniProt O95398). Put plainly: Counterscreen qHTS for agonist of cAMP-regulated guanine nucleotide exchange factor 3 (EPAC1) (AID 1645889). Further: nearly all actives have a fitted effect of over 40% in size. Further: potency means the concentration at half of the fitted maximal effect. On activation: % of control where 0% means no effect. In outline: (§1)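 Measured: fluorescence of BODIPY-GDP bound to Rap1B, which falls as exchange proceeds. Conditions include 50 uM competing GDP, 5 and 30 min reads, and a later cAMP challenge for antagonist detection.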

The target is the same in test [5]. Briefly: Counterscreen qHTS for antagonist of cAMP-regulated guanine nucleotide exchange factor 3 (EPAC1) (AID 1645888). Further: % of control where 0% means no effect. In short, it runs like this: as §1
On the technique in general: A counterscreen serves to expose hits that act by an unwanted route or on another target.

Test [6] addresses Tumor susceptibility gene 101 protein (Homo sapiens) (UniProt Q99816). Put plainly: qHTS Assay for Iinhibitors of HIV-1 Budding by Blocking the Interaction of PTAP/TSG101: Hit Validation (AID 651600). Further: nearly all actives have a fitted effect of over 70% in size. Further: potency means the concentration at half of the fitted maximal effect. On activity change, negative = inhibition: on the % scale 0 is the no-effect control and ±100 the full control effect. In outline: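 FITC-PTAP peptide (50 nM final) binding to Tsg101 binding domain (10 uM final) was measured by polarization after 20 min at r.t. with compounds, in 10 mM HEPES pH 7.5 buffer with 0.15 M NaCl and 0.01% Tween 20.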

The nature of test [7]: Stat Signaling Pathway (AID 446; active means well fitted curve in either direction with a large enough effect, not every such curve was filed as active;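 further: ME-180 cervical cancer cells given 40 pM IL-6 alongside compound; SIE-controlled beta-lactamase reporter measured as 460/530 nm FRET emission ratio; on the % scale 0 is the no-effect control and ±100 the full control effect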). In outline:
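Compound effects on IL-6-induced STAT reporter activity were measured in ME-180 cells. After overnight culture, cells were co-treated with 40 pM IL-6 for 5 hrs before beta-lactamase substrate loading at room temperature.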

Test [8] concerns the target Glucocorticoid receptor (Homo sapiens) (UniProt P04150). Briefly: GR-GFP Redistribution (AID 450;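 active means compounds whose dose series gives a full or clear partial fitted curve of increased nuclear translocation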; further: potency means the concentration at half of the fitted maximal effect). As to conditions: U2OS GR-GFP nuclear translocation, laser cytometry, 2 h.

The record followed here is PubChem BioAssay (NCATS).

Unmarked numbers belong to inactive results. Results filed as inconclusive are left out. Activity calls are given as the source filed them. Unless noted, the call rests on the fitted dose curve; in most records, active means well fitted curve in the direction sought with a large enough effect; inconclusive means small, poorly fitted or top-dose-only effect, or another doubt; inactive means no such curve, though single readings can be large; an effect the other way counts as inactive or inconclusive.

Chain of Rap guanine nucleotide exchange factor 3 (Homo sapiens) (O95398 whole entry, looked up): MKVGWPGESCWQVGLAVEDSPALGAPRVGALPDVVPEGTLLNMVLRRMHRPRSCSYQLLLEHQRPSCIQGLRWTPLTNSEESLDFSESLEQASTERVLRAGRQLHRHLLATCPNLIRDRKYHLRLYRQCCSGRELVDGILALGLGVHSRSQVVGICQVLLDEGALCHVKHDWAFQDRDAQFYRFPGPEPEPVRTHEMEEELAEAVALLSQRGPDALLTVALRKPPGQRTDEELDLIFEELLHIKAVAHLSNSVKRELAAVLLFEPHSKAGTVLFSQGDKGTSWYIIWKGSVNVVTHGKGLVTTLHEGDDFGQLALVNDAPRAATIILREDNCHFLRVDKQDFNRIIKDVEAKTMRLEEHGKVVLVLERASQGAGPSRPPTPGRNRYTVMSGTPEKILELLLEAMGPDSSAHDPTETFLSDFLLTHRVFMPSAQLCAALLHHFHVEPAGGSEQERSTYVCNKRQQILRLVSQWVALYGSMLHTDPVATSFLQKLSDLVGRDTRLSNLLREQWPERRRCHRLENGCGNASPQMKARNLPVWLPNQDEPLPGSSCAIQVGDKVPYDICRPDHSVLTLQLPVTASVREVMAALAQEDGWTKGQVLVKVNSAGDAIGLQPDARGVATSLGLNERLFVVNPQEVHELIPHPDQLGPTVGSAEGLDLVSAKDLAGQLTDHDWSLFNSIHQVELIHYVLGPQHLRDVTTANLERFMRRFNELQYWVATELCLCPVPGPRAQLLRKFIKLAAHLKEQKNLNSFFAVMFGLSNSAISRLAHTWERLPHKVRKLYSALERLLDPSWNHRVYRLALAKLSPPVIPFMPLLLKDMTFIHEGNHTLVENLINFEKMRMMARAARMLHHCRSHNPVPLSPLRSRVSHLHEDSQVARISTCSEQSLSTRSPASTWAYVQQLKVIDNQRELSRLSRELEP
Chain of Rap guanine nucleotide exchange factor 4 (Homo sapiens) (Q8WZA2 whole entry, looked up): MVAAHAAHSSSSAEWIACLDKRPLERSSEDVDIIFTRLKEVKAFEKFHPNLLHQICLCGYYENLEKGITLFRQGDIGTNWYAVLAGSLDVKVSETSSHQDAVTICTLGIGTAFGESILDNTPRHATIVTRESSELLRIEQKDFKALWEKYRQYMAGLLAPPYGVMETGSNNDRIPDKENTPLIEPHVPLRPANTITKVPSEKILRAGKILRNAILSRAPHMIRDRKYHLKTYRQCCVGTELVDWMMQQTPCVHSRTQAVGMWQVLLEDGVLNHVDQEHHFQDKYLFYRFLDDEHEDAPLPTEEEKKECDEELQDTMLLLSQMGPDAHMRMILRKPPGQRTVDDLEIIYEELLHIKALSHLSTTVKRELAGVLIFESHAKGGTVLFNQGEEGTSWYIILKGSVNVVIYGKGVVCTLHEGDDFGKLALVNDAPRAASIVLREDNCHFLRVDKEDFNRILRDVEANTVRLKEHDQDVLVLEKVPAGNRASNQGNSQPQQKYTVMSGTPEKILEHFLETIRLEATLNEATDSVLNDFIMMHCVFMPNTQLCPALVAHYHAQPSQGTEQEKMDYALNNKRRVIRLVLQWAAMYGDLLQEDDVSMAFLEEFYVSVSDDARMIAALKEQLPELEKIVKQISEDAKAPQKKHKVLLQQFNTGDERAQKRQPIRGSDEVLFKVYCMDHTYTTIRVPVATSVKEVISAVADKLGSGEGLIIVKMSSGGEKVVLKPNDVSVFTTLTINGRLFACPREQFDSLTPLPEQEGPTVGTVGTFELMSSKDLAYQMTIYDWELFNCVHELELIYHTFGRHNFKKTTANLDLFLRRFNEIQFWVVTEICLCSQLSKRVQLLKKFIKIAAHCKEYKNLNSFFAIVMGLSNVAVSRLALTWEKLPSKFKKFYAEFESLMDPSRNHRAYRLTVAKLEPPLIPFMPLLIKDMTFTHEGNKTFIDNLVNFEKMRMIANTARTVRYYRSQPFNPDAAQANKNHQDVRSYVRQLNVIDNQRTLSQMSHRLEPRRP
Chain of Tumor susceptibility gene 101 protein (Homo sapiens) (Q99816 whole entry, looked up, the tested form may be a part): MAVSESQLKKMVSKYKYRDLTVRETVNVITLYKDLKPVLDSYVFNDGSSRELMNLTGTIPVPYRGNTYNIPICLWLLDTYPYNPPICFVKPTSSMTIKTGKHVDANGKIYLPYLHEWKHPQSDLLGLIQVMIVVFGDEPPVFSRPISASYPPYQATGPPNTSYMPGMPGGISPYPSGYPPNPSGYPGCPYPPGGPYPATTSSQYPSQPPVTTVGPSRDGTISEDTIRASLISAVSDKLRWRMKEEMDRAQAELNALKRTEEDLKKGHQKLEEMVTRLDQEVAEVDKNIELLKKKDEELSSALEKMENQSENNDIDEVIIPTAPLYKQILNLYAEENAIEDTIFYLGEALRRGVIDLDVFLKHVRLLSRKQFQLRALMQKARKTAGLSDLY
Chain of Glucocorticoid receptor (Homo sapiens) (P04150 whole entry, looked up): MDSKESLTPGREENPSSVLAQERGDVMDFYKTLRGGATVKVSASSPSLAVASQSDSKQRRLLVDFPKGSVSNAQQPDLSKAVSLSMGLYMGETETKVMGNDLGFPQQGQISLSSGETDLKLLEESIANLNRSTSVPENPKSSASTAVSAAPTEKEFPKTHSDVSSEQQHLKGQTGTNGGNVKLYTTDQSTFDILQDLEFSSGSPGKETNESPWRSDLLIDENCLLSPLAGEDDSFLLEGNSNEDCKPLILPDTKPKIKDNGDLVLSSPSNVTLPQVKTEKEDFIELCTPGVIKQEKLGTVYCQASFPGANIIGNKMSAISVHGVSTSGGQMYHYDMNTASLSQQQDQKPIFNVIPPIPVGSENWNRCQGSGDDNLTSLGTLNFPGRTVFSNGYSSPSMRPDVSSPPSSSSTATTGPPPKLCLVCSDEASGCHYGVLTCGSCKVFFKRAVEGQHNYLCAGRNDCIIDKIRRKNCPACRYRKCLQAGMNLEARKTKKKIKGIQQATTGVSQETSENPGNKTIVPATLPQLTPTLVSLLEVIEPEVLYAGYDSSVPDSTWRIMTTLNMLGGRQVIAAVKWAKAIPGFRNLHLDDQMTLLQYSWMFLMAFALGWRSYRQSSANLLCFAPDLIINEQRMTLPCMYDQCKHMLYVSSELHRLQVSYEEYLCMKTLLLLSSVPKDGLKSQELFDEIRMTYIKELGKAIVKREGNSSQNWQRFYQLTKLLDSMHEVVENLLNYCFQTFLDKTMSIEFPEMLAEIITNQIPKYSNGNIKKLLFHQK

Turning to `COCCn1c2nc(=O)n(-c3ccccc3)c(=O)c-2nc2ccccc21`, the Potency entry in test [1] is “inactive”. For the same molecule, the Potency in test [2] is 100 µM (active); in test [3] it was 75.7 µM (active); in test [4] it was 39.8 µM (active).

For the molecule `Cc1ccc2oc(=O)n(Cc3ccccc3)c2c1`, the Potency result in test [1] was “inactive”. For the same molecule, the activation in test [2] was 5.26% [at 17.1 µM, percent relative to cAMP agonist control]. Moreover, the activity change, negative = inhibition in test [5] is 1.72% [at 30.8 µM].

With `CC(=O)Nc1ccc(Nc2c3c4c(cccc4n(C)c2=O)C(=O)c2ccccc2-3)cc1`, the Potency result in test [1] and in test [5] was “inactive” each time. Moreover, the Potency in test [2] is 100 µM (active).

As to `CCOC(=O)C1=C(C)NC(SC)=C(C#N)C1CC(C)C` (centres undefined), the Potency result in test [1], in test [2], in test [3] and in test [4] was “inactive” in each case.

In the case of `CCN1CCc2c(sc(NC(=O)CSc3ccccc3)c2-c2nc3ccccc3s2)C1`, the Potency entry in test [6], in test [1], in test [2] and in test [5] was “inactive” each time. Moreover, the Potency in test [3] is 3.79 µM (active).

As to `Cc1ccccc1C(=O)Nc1ccc(C(=O)OCc2cc(=O)n3c4c(sc3n2)CCCC4)cc1`, the Potency result in test [1], in test [2], in test [3] and in test [4] was “inactive” throughout.

For `CCN(CC)c1ccc2cc(-c3nnc(-c4ccncc4)o3)c(=O)oc2c1`, the outcome in test [7] was inactive. In addition, the results for the Potency in test [8], in test [2] and in test [3] were 3.51 µM (active), 100 µM (active) and 75.7 µM (active), respectively. Moreover, the Potency result in test [6], in test [1] and in test [5] was “inactive” throughout.

As for `CNc1ccc2c3c(cccc13)C(=O)N(C)C2=O`, the Potency in test [6] was 2.06 µM (active); in test [2] it was 112 µM (active); in test [3], 84.9 µM (active). The Potency entry in test [1] was “inactive”.

Turning to `Cc1ccc(NC(=O)CSc2nnc(-c3cc4occc4n3C)n2-c2ccccc2C)c(Cl)c1`, the Potency entry in test [1], in test [2] and in test [5] was “inactive” in each case.

Turning to `Cc1nc(Cl)c2c(n1)NC1=C(O2)C(=O)CCC1`, the Potency in test [6] is 18.3 µM (active). Further, the Potency entry in test [1] and in test [3] was “inactive” in each case. In addition, in test [2], the activation was 10.5% [at 17.1 µM, percent relative to cAMP agonist control]. For the same molecule, the activity change, negative = inhibition in test [5] was 20% [at 30.8 µM].

On to `O=C(NCCOc1ccc(F)cc1)c1ccccc1SCc1ccccc1`, for which the Potency entry in test [1] was “inactive”. In test [2], the activation is 7.88% [at 17.1 µM, percent relative to cAMP agonist control]. For the same molecule, the activity change, negative = inhibition in test [5] was 18.3% [at 30.8 µM].

`COc1cccc2c1C(=O)c1c(O)c3c(c(O)c1C2=O)CC(O)(C(=O)CO)CC3OC1CC(N(C)C)C(O)C(C)O1` (centres undefined): the Potency in test [6] was 4.61 µM (active). In addition, the Potency entry in test [1] and in test [3] was “inactive” each time. In addition, the activation in test [2] is 8.33% [at 17.1 µM, percent relative to cAMP agonist control]. Moreover, in test [5], the activity change, negative = inhibition was 33.3% [at 30.8 µM].

For the molecule `CCOc1cccc2sc(N3CCN(C(=O)C(C)(C)C)CC3)nc12`, the Potency entry in test [1], in test [2] and in test [4] was “inactive” throughout. Besides, the outcome in test [3] was “inactive [at 12.7 µM]”.
